According to PubChem BioAssay:
Calls of active or inactive are those of the source. Unless noted, no rule for the calls is given here.

Columns and labels:
[1] = system: Wnt5a (protein binding on small-molecule microarray); assay: Wnt5a binders on small-molecule microarray, primary screen, biophysical, 635/667 nm fluorescence (AID 1142); details: 635 nm fluorescence, higher = more signal;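 also: fluorescence read at 667 nm with signal to noise per printed feature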
[2] = cell viability in Huh7 cells, primary screen, cytotoxicity control for HCV replication inhibitor project, CellTiter-Glo luminescence, basal, 48 h (AID 1143); details: Huh7 HCV replicon, higher = more signal, called active from +8 up or from −8 down;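 also: Huh7 hepatoma cells carrying a hepatitis C replication reporter with no stimulus; test concentration not given here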
[3] = P. aeruginosa biofilm formation inhibitors, primary screen, PAO1 strain, BacTiter-Glo luminescence, LB-PBS (AID 1144); details: 12 h, higher = more signal
[4] = CREB reporter modulators without forskolin, primary screen, cell-based, PC12, CRE-LacZ reporter, unstimulated (AID 1145); details: no forskolin, luminescence, 4.5 h, higher = more signal, called active from +8 up or from −8 down
[5] = CREB reporter modulators under forskolin, primary screen, cell-based, PC12, CRE-LacZ reporter, forskolin-stimulated (AID 1146); details: luminescence, 4.5 h, higher = more signal, called active from +8 up or from −8 down;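 also: PC12 cells with 6xCRE LacZ reporter stimulated by forskolin 10 µM; beta-galactosidase reporter signal reflecting CREB driven transcription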
[6] = target: Streptavidin (Streptomyces avidinii) (UniProt P22629); assay: streptavidin binders on small-molecule microarray, primary screen, artefact control for SMM compound annotation, biophysical, 635/667 nm fluorescence (AID 1147); details: streptavidin binding, higher = more signal;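 also: signal reflects streptavidin binding to arrayed compounds as a control protein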
Sequence of Streptavidin (Streptomyces avidinii) (P22629 whole entry, looked up): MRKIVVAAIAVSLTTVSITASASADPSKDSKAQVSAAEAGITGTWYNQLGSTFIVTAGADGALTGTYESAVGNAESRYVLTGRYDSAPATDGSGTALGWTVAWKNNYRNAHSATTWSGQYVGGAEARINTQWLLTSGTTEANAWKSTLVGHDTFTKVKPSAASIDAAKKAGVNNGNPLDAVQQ

[7] = small-molecule binders of probe aInhba, primary screen, biochemical, small-molecule microarray, 635/667 nm fluorescence (AID 1148); details: higher = more signal;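 also: score merges 667nm spot fluorescence with signal-to-noise for antibody binding to printed compounds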
Torsin-1A (Homo sapiens) [8] = target: Torsin-1A (Homo sapiens) (UniProt O14656); assay: torsin A binders from cell lysate, primary screen, small-molecule microarray, wild-type, 635/667 nm (AID 1149); details: COS7 hTOR1A-WT lysate, 635 nm fluorescence, higher = more signal
Sequence of Torsin-1A (Homo sapiens) (O14656 whole entry, looked up): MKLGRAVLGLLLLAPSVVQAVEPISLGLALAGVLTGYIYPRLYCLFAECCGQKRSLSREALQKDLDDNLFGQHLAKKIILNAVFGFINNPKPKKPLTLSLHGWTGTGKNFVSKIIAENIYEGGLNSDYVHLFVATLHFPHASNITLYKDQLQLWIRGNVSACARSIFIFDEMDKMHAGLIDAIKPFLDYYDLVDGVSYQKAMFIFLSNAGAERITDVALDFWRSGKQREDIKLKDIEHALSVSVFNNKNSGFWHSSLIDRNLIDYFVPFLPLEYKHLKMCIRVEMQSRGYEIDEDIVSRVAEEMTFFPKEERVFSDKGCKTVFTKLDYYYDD

Torsin-1A (Homo sapiens) [9] = target: Torsin-1A (Homo sapiens) (UniProt O14656); assay: small-molecule binders of mutant TOR1A in lysate, primary screen, cell lysate, small-molecule microarray, COS7 lysate, 635/667 nm fluorescence (AID 1150); details: COS7 hTOR1A mutant lysate, 635 nm fluorescence, higher = more signal;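 also: score pools 667 nm emission and signal to noise measuring lysate protein binding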
[10] = system: Sonic hedgehog protein (Shh); assay: small-molecule binders of Shh protein, primary screen, biochemical, small-molecule microarray, 635/667 nm fluorescence (AID 1151); details: small-molecule microarray binding, 635 nm fluorescence; higher = more signal;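 also: Shh protein binding to compounds spotted on small-molecule microarray slides; score combines spot fluorescence intensity with signal-to-noise across triplicate slides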
[11] = E. coli DRC41 culture turbidity changes, primary screen, E. coli filamentation inducer project, strain DRC41, OD650, 48 h (AID 1152);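 also: E. coli MC1000 strain DRC41 lacking acrAB efflux pump and sulA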; details: E. coli DRC41 (acrAB sulA), higher = more signal, called active from +8 up or from −8 down
[12] = small-molecule binders of probe aLefty1, primary screen, biochemical, small-molecule microarray, 635/667 nm fluorescence (AID 1153); details: higher = more signal;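 also: score merges spot fluorescence with signal-to-noise ratio from the scanned slide images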
[13] = PSAC antagonists in infected red cells, primary screen, cell-based, P. falciparum Indochina, OD700, 1 h (AID 1154); details: P. falciparum Indochina infected RBC osmotic lysis, higher = more signal, called active from +8 up or from −8 down
[14] = PSAC antagonists in infected red cells, primary screen, cell-based, P. falciparum Indochina, OD700, 2 h (AID 1155);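 also: lysis reports solute entry through the parasite surface anion channel PSAC; channel blockers reduce lysis of infected cells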; details: P. falciparum Indochina infected erythrocytes, osmotic lysis OD700; higher = more signal, called active from +8 up or from −8 down
[15] = osmotic lysis modulators in infected erythrocytes, primary screen, PSAC antagonist project, cell-based, P. falciparum Indochina, OD700, 3 h (AID 1156); details: higher = more signal, called active from +8 up or from −8 down
[16] = PSAC antagonists in infected red cells, primary screen, cell-based, P. falciparum Indochina, OD700, 18 h (AID 1157); details: P. falciparum Indochina infected erythrocytes, osmotic lysis OD700, 18 h; higher = more signal, called active from +8 up or from −8 down
[17] = modulators of S6 phosphorylation in cells, primary screen, cell-based, A549, cytoblot, luminescence, serum-stimulated (AID 1158); details: A549 phospho-S6 cytoblot, 5 h, higher = more signal;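 also: serum-stimulated A549 lung adenocarcinoma cells; signal is phosphorylated S6 detected by cytoblot immunostaining with HRP secondary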
[18] = target: NADPH oxidase 2 (Homo sapiens) (UniProt P04839); assay: NOX2-dependent H2O2 signal modulators, primary screen, NOX inhibitor project, cell-based, HEK293-NOX2, PMA-stimulated, Amplex Red fluorescence (AID 1159); details: 45 min, higher = more signal, called active from +8 up or from −8 down; also: test concentration not given here
Sequence of NADPH oxidase 2 (Homo sapiens) (P04839 whole entry, looked up): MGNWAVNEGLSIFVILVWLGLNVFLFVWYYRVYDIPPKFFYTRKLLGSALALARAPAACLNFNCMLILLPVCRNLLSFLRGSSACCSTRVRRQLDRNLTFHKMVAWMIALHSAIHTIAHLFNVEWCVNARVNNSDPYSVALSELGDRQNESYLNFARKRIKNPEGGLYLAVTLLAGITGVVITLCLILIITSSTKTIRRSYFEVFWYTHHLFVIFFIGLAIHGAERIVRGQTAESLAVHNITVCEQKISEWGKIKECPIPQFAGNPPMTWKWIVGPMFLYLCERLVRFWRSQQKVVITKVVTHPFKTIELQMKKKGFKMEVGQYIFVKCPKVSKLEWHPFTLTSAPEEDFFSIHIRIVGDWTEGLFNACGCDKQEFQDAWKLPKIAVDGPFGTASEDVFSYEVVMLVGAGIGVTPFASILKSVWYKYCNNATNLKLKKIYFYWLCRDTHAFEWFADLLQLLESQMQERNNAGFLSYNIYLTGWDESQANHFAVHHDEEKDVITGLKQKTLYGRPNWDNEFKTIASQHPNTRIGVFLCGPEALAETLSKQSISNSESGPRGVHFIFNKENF

[19] = target: NADPH oxidase 4 (Homo sapiens) (UniProt Q9NPH5); assay: NOX4-dependent H2O2 signal modulators, primary screen, NOX inhibitor project, cell-based, HEK293-NOX4, tetracycline-induced, Amplex Red fluorescence (AID 1160); details: 45 min, higher = more signal, called active from +8 up or from −8 down
Sequence of NADPH oxidase 4 (Homo sapiens) (Q9NPH5 whole entry, looked up): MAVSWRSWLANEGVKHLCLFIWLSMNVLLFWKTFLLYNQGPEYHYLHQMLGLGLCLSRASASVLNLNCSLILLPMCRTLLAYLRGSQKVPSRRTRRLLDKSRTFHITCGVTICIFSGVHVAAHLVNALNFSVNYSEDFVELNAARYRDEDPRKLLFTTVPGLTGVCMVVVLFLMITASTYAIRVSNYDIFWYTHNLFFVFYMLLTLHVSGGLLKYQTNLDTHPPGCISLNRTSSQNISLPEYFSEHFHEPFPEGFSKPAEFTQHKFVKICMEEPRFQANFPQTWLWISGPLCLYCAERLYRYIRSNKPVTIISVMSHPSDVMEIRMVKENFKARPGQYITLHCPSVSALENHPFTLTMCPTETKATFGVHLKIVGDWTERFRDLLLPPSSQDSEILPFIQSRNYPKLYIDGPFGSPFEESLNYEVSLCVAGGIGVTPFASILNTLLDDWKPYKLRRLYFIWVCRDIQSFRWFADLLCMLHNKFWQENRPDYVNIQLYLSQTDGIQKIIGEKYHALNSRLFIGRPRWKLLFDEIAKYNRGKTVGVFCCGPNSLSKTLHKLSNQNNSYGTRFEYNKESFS

[20] = target: NADPH oxidase 5 (Homo sapiens) (UniProt Q96PH1); assay: NOX5-dependent H2O2 signal modulators, primary screen, NOX inhibitor project, cell-based, HEK293-NOX5, Amplex Red fluorescence (AID 1161); details: HEK293-NOX5, ionomycin, 45 min, higher = more signal
Sequence of NADPH oxidase 5 (Homo sapiens) (Q96PH1 whole entry, looked up): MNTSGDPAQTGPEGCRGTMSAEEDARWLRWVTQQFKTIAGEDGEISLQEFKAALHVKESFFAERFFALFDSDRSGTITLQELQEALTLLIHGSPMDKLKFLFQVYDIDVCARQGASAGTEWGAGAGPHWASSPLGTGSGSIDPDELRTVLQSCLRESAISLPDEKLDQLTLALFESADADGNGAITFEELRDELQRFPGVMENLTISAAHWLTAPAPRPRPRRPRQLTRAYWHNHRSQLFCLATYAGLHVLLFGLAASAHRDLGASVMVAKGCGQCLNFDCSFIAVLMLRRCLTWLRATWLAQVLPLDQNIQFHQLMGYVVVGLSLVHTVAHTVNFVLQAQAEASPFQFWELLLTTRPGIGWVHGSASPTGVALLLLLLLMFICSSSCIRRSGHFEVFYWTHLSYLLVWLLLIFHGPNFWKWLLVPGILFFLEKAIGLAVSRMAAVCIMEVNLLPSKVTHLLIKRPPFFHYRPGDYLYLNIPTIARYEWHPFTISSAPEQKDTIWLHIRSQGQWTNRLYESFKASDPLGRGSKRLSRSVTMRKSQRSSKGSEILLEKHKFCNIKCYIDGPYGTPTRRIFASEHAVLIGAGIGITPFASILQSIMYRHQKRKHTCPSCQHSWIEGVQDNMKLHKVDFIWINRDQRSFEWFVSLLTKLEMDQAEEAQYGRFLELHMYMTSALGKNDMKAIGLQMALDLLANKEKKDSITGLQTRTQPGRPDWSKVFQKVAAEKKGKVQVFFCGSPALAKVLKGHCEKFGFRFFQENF

SMILES	composite z-score [1]	z-score [2]	z-score [3]	z-score [4]	z-score [5]	composite z-score [6]	composite z-score [7]	composite z-score (Torsin-1A (Homo sapiens) [8])	composite z-score (Torsin-1A (Homo sapiens) [9])	composite z-score [10]	z-score [11]	composite z-score [12]	z-score [13]	z-score [14]	z-score [15]	z-score [16]	z-score [17]	z-score [18]	z-score [19]	z-score [20]
CC(=O)OC[C@H]1O[C@@H](ON=C(C)CCN2CCCc3nc(C)c(C)cc32)[C@H](OC(C)=O)[C@@H](OC(C)=O)[C@@H]1OC(C)=O	0.237	-2.36 (inactive)	-0.731 (inactive)	1.89 (inactive)	-0.112 (inactive)	0.345	-0.0626	-0.164	0.604	1.06	-1.13 (inactive)	-0.115	-0.72 (inactive)	0.0956 (inactive)	1.01 (inactive)	-1.18 (inactive)	0.649	0.502 (inactive)	-1.36 (inactive)	-1.09
Cc1ccc(S(=O)(=O)N[C@@H]2COC(=O)[C@@H](C)COC(=O)CC=C[C@H]2C)cc1	-0.278	0.215 (inactive)	-0.736 (inactive)	-0.116 (inactive)	-0.549 (inactive)	0.095	0.0633	0.399	0.366	0.472	-0.891 (inactive)	-0.103	0.124 (inactive)	0.279 (inactive)	-0.305 (inactive)	-0.113 (inactive)	-0.0223	-1.19 (inactive)	-1.59 (inactive)	-0.728
CC(C)CON=C1[C@H]2CCn3c(=O)n(Cc4cc5c(cc4Cl)OCO5)c(=O)n3[C@H]2[C@H](O)[C@@H]2O[C@H]12	0.26	-2.89 (inactive)	0.376 (inactive)	1.87 (inactive)	0.819 (inactive)	1.49	-0.0332	1.39	0.49	0.504	-1.41 (inactive)	0.0004	0.292 (inactive)	-1.05 (inactive)	0.599 (inactive)	-2.22 (inactive)	0.261	0.42 (inactive)	0.223 (inactive)	-0.799
COC(=O)[C@@H]1CC[C@H](C)[C@@H](c2ccc(C)cc2)N1C(=O)c1ccc(C=NOC[C@@H](C)[C@H](OCc2ccccc2)C(C)C)cc1	0.156	-1.17 (inactive)	0.978 (inactive)	6.15 (inactive)	-0.207 (inactive)	0.409	-0.018	0.0707	0.537	1.28	-1.07 (inactive)	-0.18	1.25 (inactive)	-1.62 (inactive)	-0.467 (inactive)	-1.35 (inactive)	2.57	-1.28 (inactive)	-0.428 (inactive)	0.388
CO[C@@H]1COC(=O)CC=C[C@H](C)[C@H](OC)COC(=O)[C@H](C)NC(=O)CC=C[C@H]1C	-0.0631	-0.0558 (inactive)	0.938 (inactive)	0.159 (inactive)	-0.463 (inactive)	-0.369	-0.133	1.57	0.63	2.09	0.525 (inactive)	-0.012	0.0859 (inactive)	0.0159 (inactive)	0.704 (inactive)	0.107 (inactive)	-0.0908	-0.402 (inactive)	-0.249 (inactive)	-0.159
CCOC(=O)CCN1C(=O)[C@H]2[C@H]3[C@H](O)[C@H](O)CC(=NOCC(C)C)[C@H]3CC[C@H]2C1=O	0.0106	0.0793 (inactive)	0.256 (inactive)	-0.0187 (inactive)	0.357 (inactive)	-0.0341	-0.159	0.47	-0.5	-0.249	0.867 (inactive)	-0.0519	0.0425 (inactive)	-0.153 (inactive)	0.298 (inactive)	0.304 (inactive)	-0.0487	-0.864 (inactive)	0.148 (inactive)	0.444
CCOC(=O)[C@H](CC(C)C)NC(=O)CCC1CC(OC(=O)NCc2cccc3ccccc23)CC2(CCCC(COC(=O)NCCOc3ccccc3)O2)O1 (stereo not given in full)	0.746	-0.248 (inactive)	-0.477 (inactive)	-0.526 (inactive)	-0.519 (inactive)	0.628	0.0248	0.236	0.117	0.805	0.288 (inactive)	-0.372	-1.67 (inactive)	-0.658 (inactive)	-2.05 (inactive)	-0.391 (inactive)	-0.305	0.711 (inactive)	0.635 (inactive)	0.534
CC(C)(C)N1C(=O)[C@H]2[C@H]3[C@H](O)[C@H](O)CC(=NOCc4ccccc4)[C@H]3CC[C@H]2C1=O	0.0771	0.899 (inactive)	-0.192 (inactive)	0.968 (inactive)	0.183 (inactive)	1	0.0342	-0.65	0.155	-0.587	0.254 (inactive)	0.57	4.05 (inactive)	0.54 (inactive)	-0.408 (inactive)	0.133 (inactive)	-0.371	-0.147 (inactive)	0.991 (inactive)	0.765
CC(=O)OC[C@H]1O[C@H](CC=NO[C@H](C)c2cn([C@H](CO)Cc3ccccc3)nn2)C=C[C@@H]1OC(C)=O	0.315	0.089 (inactive)	-0.738 (inactive)	0.839 (inactive)	0.731 (inactive)	1.35	-0.218	0.56	0.579	0.805	-0.176 (inactive)	-0.007	0.639 (inactive)	0.103 (inactive)	0.238 (inactive)	0.391 (inactive)	-0.871	-0.0815 (inactive)	0.835 (inactive)	-1.3
